Measured values: PubChem BioAssay (EPA / NIEHS)
Inconclusive results are not listed. Active and inactive are the calls of the source. The calls were made as follows, unless noted: active = hit-call score of the fitted dose curve at least 0.9, where 1 is the maximum; inactive = score below 0.9.

Key:
[1] = target: Myc proto-oncogene protein (Homo sapiens) (UniProt P01106); assay: ATG_Myc_CIS: Attagene CIS-FACTORIAL HepG2 Assay for human Myelocytomatosis (Myc) Proto-Oncogene Transcription Factor (AID 2282990); details: HepG2, Attagene cis-reporter transcription factor activity; actives raise or lower the signal
How it was run: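 DMSO-normalised, bidirectionally fitted reporter mRNA signal. HepG2 cells transfected with cis reporter constructs, treated 24 h; transcripts detected by RT-PCR, 6-FAM primer extension and CE.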

[2] = ATG_NF_kB_CIS: Attagene CIS-FACTORIAL HepG2 Assay for human Nuclear Factor Kappa B (NF-kB) (AID 2282991); details: HepG2 Attagene cis-factorial NF-kB reporter mRNA; actives raise or lower the signal
How it was run: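 DMSO served as negative control and baseline for bidirectional curve fitting. Transiently transfected HepG2 cells were dosed for 24 h, then reporter transcripts were measured by RT-PCR with capillary electrophoresis detection.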

[3] = ATG_NRF2_ARE_CIS: Attagene CIS-FACTORIAL HepG2 Assay for human Nuclear Factor Erythroid 2 Related Factor 2 (NFR2) response to Antioxidant Response Elements (ARE) (AID 2282992); details: HepG2 Attagene ARE/NRF2 reporter, transcription factor activity; actives raise or lower the signal;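 as to AC50: reporter mRNA level measured by RT-PCR and capillary electrophoresis fluorescence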
How it was run: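 Multiplexed reporter mRNA profiling in HepG2 after a 24 h chemical exposure. Curves fitted in both directions relative to DMSO negative control.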

[4] = ATG_Oct_MLP_CIS: Attagene CIS-FACTORIAL HepG2 Assay for human Octamer-Binding Transcription Factor (Oct) (AID 2282993); details: HepG2 Attagene cis-factorial Oct reporter, mRNA; actives raise or lower the signal
How it was run: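 Using HepG2 cells bearing transfected cis-reporter constructs, mRNA induction was read after 24 h by fluorescent RT-PCR and capillary electrophoresis, with DMSO defining baseline for gain- or loss-of-signal fits.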

[5] = target: Cellular tumor antigen p53 (Homo sapiens) (UniProt P04637); assay: ATG_p53_CIS: Attagene CIS-FACTORIAL HepG2 Assay for human p53 Transcription Factor (AID 2282994); details: HepG2 p53 cis-element reporter, Attagene mRNA; actives raise or lower the signal
How it was run: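 Multiplexed reporter mRNA assay in human HepG2 liver cells; cis-regulated units report endogenous factor activity. Values come from bidirectional curve fitting against DMSO negative control after 24 h treatment.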

[6] = target: human Peroxisome Proliferator-activated Receptor alpha (PPARa), PPARA (gene 5465) (UniProt Q07869); assay: ATG_PPARa_TRANS: Attagene TRANS-FACTORIAL HepG2 Assay for human Peroxisome Proliferator-activated Receptor alpha (PPARa) (AID 2283001; active = hit-call score of the fitted dose curve at least 0.9, where 1 is the maximum)
How it was run: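 Gain-of-signal endpoint: reporter mRNA induction relative to DMSO, detected by fluorescent RT-PCR and capillary electrophoresis. HepG2 cells transiently carried GAL4-UAS-driven reporter units plus NR-Gal4 fusion; exposure lasted 24 h.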

[7] = target: human Peroxisome Proliferator-activated Receptor delta (PPARd), PPARD (gene 5467) (UniProt Q03181); assay: ATG_PPARd_TRANS: Attagene TRANS-FACTORIAL HepG2 Assay for human Peroxisome Proliferator-activated Receptor delta (PPARd) (AID 2283002; active = hit-call score of the fitted dose curve at least 0.9, where 1 is the maximum)
How it was run: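 Measured quantity: GAL4-UAS reporter transcript induction in HepG2 after 24 h chemical dosing, with NR-Gal4 chimeras supplied by transient transfection. Detection by RT-PCR and capillary electrophoresis; upward fit against DMSO.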

[8] = target: Peroxisome proliferator-activated receptor gamma (Homo sapiens) (UniProt P37231); assay: ATG_PPARg_TRANS: Attagene TRANS-FACTORIAL HepG2 Assay for human Peroxisome Proliferator-activated Receptor-gamma (PPARg) (AID 2283007; active = hit-call score of the fitted dose curve at least 0.9, where 1 is the maximum)
How it was run: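 Chimeric NR-Gal4 transactivation is measured in transiently transfected HepG2 cells by reporter mRNA induction at 24 h. Detection uses RT-PCR with fluorescent labelling and capillary electrophoresis; DMSO defines baseline.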

[9] = target: Nuclear receptor subfamily 1 group I member 2 (Homo sapiens) (UniProt O75469); assay: ATG_PXR_TRANS: Attagene TRANS-FACTORIAL HepG2 Assay for human Pregnane X Receptor (PXR) (AID 2283008; active = hit-call score of the fitted dose curve at least 0.9, where 1 is the maximum)
How it was run: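 Measures mRNA induction of a GAL4-UAS-driven reporter in human HepG2 cells transiently expressing PXR fused to Gal4, following 24 h treatment. DMSO served as negative control and baseline.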

[10] = target: human RAR-related Orphan Receptor beta (RORb), RORB (gene 6096) (UniProt Q92753); assay: ATG_RORb_TRANS: Attagene TRANS-FACTORIAL HepG2 Assay for human RAR-related Orphan Receptor beta (RORb) (AID 2283010; active = hit-call score of the fitted dose curve at least 0.9, where 1 is the maximum)
How it was run: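 Readout is reporter-gene mRNA induction, detected as fluorescence after RT-PCR and capillary electrophoresis, fitted for gain of signal against DMSO controls. Transiently transfected HepG2 liver cells carrying GAL4-UAS reporter constructs were treated for 24 hours.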

[11] = BSK_3C_TissueFactor: BioMAP Diversity Plus: 3C Assay for Tissue Factor Biomarker Activity (AID 2282997); details: BioMAP 3C HUVEC, tissue factor biomarker readout; actives raise or lower the signal
How it was run: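 Human vascular primary cells (umbilical vein endothelium) received test chemical; Tissue Factor was determined by ELISA at 24 h, and both gain and loss of signal versus DMSO were fitted.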

[12] = BSK_3C_uPAR: BioMAP Diversity Plus: 3C Assay for Urokinase-type plasminogen activator receptor (uPAR) Biomarker Activity (AID 2282998); details: BioMAP 3C HUVEC, uPAR biomarker ELISA; actives raise or lower the signal
How it was run: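 In this endothelial cell-based assay, human umbilical vein primary cells were treated with chemicals and harvested at 24 h. uPAR was quantified using ELISA, with gains or losses fitted relative to DMSO controls.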

[13] = BSK_4H_Eotaxin3: BioMAP Diversity Plus: 4H Assay for Eotaxin 3 Biomarker Activity (AID 2283000); details: primary human endothelial cells (HUVEC); actives raise or lower the signal
How it was run: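 Readout is Eotaxin-3 (CCL26) level by ELISA in primary human umbilical vein endothelial cells harvested 24 h after chemical exposure; activity fitted in both directions against DMSO control.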

[14] = read-out: Intercellular Adhesion Molecule 1 (ICAM1), ICAM1 (gene 3383); assay: BSK_3C_ICAM1: BioMAP Diversity Plus: 3C Assay for Intercellular Adhesion Molecule 1 (ICAM1) Biomarker Activity (AID 2283003); details: primary human endothelial cells (HUVEC); actives raise or lower the signal
How it was run: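 ICAM-1 levels measured by ELISA after HUVEC cultures in the 3C system had been dosed for 24 h. Gain or loss of signal relative to DMSO was fitted in both directions.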

[15] = BSK_3C_Proliferation: Cell Proliferation Assessment in the BioMAP Diversity Plus: 3C Assay (AID 2283006); details: primary human endothelial cells (HUVEC);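 as to AC50: potency may reflect either rise or fall in cell number versus DMSO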
How it was run: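 Read-out is total protein by SRB absorbance at 560 nm, taken as a proxy for relative cell number. Primary human umbilical vein endothelium cultured below confluence was dosed for 48 h, TCA-fixed and SRB-stained; curves were fitted bidirectionally versus DMSO.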

[16] = target: human Retinoic Acid Receptor gamma (RARg), RARG (gene 5916) (UniProt P13631); assay: ATG_RARg_TRANS: Attagene TRANS-FACTORIAL HepG2 Assay for human Retinoic Acid Receptor gamma (RARg) (AID 2283009; active = hit-call score of the fitted dose curve at least 0.9, where 1 is the maximum)
How it was run: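 Transient transfection of HepG2 with multi-reporter constructs, then 24 h chemical treatment. Total RNA isolated, reverse-transcribed, PCR-amplified, fluorescently labelled and resolved by capillary electrophoresis; activity scored as mRNA induction versus DMSO.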

[17] = target: human RAR-related Orphan Receptor gamma (RORg), RORC (gene 6097) (UniProt P51449); assay: ATG_RORg_TRANS: Attagene TRANS-FACTORIAL HepG2 Assay for human RAR-related Orphan Receptor gamma (RORg) (AID 2283011; active = hit-call score of the fitted dose curve at least 0.9, where 1 is the maximum)
How it was run: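 Transient MRTU transfection of HepG2 (TRANS format, exogenous NR-Gal4 chimera). 24 h dosing. Total RNA → oligo(dT) RT → PCR → 6-FAM labelling → HpaI cut → CE. Gain vs DMSO.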

[18] = BSK_3C_VCAM1: BioMAP Diversity Plus: 3C Assay for Vascular cell adhesion molecule 1 (VCAM1) Biomarker Activity (AID 2282999); details: BioMAP 3C HUVEC, VCAM1 ELISA, cytokine-stimulated; actives raise or lower the signal
How it was run: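 Human umbilical vein endothelial cells were dosed with compound for 24 h, after which cell-surface VCAM-1 was quantified by ELISA. Bidirectional curve fitting used DMSO as negative control and activity baseline.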

[19] = target: human Retinoic Acid Receptor beta (RARb), RARB (gene 5915) (UniProt P10826); assay: ATG_RARb_TRANS: Attagene TRANS-FACTORIAL HepG2 Assay for human Retinoic Acid Receptor beta (AID 2283004; active = hit-call score of the fitted dose curve at least 0.9, where 1 is the maximum)
How it was run: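 Readout is reporter mRNA induction: RNA reverse-transcribed, PCR-amplified, FAM-labelled, HpaI-cut and resolved by capillary electrophoresis. Transiently transfected HepG2 cells carrying exogenous NR–Gal4 chimeras were dosed for 24 h; activity fitted upward relative to DMSO.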

[20] = target: Retinoic acid receptor alpha (Homo sapiens) (UniProt P10276); assay: ATG_RARa_TRANS: Attagene TRANS-FACTORIAL HepG2 Assay for human Retinoic Acid Receptor alpha (RARa) (AID 2283005; active = hit-call score of the fitted dose curve at least 0.9, where 1 is the maximum)
How it was run: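 HepG2 cells transiently transfected with multiple reporter units expressing chimeric RARα-GAL4 fusion, with GAL4-UAS-driven reporters. After 24 h compound exposure, reporter mRNA induction quantified by RT-PCR and capillary electrophoresis with fluorescent labeling; gain-of-signal fitted relative to DMSO control.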

Measured: AC50

Peroxisome proliferator-activated receptor gamma (Homo sapiens), sequence (P37231 whole entry, looked up, the tested form may be a part): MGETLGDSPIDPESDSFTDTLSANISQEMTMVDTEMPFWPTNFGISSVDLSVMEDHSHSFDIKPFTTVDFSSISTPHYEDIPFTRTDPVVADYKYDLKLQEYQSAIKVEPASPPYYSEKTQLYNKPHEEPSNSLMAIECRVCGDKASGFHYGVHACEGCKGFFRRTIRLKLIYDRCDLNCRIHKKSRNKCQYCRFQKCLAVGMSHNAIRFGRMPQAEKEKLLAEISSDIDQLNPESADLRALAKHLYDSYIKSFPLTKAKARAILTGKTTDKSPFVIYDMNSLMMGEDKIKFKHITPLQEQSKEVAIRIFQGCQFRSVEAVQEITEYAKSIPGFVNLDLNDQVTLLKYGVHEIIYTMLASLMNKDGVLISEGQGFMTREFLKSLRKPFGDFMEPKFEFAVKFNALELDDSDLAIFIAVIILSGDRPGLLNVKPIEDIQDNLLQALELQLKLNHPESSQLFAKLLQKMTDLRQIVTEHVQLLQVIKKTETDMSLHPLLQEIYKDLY
human Peroxisome Proliferator-activated Receptor delta (PPARd), PPARD (gene 5467), sequence (Q03181 whole entry, looked up, the tested form may be a part): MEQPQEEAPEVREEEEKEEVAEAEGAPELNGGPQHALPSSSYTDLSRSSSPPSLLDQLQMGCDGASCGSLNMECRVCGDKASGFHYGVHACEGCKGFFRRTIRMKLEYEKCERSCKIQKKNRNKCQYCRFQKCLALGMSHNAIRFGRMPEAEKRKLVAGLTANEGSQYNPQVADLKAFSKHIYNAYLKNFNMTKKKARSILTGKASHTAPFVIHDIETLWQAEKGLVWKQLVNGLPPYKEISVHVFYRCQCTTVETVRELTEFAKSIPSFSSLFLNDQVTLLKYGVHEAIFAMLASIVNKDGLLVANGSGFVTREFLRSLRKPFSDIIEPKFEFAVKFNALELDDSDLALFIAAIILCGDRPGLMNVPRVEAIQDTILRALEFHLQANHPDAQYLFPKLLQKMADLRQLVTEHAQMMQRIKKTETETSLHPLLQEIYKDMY
Myc proto-oncogene protein (Homo sapiens), sequence (P01106 whole entry, looked up): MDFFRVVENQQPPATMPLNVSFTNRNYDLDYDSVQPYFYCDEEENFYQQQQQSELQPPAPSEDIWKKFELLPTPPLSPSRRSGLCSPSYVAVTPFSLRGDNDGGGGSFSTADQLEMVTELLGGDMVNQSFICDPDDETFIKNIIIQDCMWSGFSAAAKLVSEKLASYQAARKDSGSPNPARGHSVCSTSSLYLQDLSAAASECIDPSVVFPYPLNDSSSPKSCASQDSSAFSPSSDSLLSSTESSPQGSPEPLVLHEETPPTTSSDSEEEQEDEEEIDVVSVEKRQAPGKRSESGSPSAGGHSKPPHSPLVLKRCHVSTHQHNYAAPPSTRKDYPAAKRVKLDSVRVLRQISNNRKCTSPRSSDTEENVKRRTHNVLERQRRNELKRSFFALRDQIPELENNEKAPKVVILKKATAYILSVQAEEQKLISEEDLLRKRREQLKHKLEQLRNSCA
human Peroxisome Proliferator-activated Receptor alpha (PPARa), PPARA (gene 5465), sequence (Q07869 whole entry, looked up, the tested form may be a part): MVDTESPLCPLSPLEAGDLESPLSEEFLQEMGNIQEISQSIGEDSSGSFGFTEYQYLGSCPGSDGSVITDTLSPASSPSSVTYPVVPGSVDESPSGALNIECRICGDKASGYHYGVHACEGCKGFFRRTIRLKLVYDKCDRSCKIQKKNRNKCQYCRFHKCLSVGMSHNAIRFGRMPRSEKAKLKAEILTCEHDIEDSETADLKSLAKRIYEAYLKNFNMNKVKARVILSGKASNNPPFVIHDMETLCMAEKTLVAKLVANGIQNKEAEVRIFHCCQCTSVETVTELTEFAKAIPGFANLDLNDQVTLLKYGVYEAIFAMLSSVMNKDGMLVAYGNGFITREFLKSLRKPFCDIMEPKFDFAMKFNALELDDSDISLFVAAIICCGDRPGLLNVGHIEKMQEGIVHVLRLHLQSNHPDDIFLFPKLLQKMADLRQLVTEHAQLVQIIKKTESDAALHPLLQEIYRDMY
human RAR-related Orphan Receptor beta (RORb), RORB (gene 6096), sequence (Q92753 whole entry, looked up, the tested form may be a part): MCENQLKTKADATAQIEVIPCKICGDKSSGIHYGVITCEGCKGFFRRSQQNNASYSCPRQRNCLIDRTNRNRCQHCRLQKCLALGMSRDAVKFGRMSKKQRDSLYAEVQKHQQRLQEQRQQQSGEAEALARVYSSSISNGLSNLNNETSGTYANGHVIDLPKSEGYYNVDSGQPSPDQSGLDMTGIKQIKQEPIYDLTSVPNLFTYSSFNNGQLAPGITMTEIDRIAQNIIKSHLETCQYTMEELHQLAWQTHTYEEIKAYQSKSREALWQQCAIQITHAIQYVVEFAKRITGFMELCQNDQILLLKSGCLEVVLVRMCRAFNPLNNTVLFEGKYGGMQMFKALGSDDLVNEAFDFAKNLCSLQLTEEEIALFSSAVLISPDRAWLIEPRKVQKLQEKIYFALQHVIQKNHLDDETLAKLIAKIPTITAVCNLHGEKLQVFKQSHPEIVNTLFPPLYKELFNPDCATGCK
human Retinoic Acid Receptor gamma (RARg), RARG (gene 5916), sequence (P13631 whole entry, looked up): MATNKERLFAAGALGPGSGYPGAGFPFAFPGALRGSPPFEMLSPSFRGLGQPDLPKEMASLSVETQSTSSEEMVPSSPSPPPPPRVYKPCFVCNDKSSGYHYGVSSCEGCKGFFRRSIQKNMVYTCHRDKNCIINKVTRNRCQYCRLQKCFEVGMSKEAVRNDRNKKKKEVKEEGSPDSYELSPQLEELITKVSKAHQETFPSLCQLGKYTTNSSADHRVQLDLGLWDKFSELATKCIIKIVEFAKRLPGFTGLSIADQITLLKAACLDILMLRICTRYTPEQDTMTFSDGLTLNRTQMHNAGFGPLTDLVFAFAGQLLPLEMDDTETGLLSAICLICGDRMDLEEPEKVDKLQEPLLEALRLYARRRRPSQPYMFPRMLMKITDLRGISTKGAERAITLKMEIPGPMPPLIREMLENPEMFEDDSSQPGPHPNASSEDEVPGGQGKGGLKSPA
Cellular tumor antigen p53 (Homo sapiens), sequence (P04637 whole entry, looked up): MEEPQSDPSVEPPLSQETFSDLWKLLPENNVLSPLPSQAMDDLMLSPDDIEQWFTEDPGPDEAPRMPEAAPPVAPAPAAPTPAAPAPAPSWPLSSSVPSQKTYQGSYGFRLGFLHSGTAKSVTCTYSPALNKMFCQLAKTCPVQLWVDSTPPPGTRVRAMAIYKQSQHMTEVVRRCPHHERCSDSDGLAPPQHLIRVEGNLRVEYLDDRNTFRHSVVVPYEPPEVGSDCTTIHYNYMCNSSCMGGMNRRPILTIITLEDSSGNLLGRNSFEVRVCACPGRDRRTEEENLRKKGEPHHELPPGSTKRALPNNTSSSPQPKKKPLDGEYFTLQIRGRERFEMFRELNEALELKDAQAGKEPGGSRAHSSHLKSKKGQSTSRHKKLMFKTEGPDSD
Nuclear receptor subfamily 1 group I member 2 (Homo sapiens), sequence (O75469 whole entry, looked up, the tested form may be a part): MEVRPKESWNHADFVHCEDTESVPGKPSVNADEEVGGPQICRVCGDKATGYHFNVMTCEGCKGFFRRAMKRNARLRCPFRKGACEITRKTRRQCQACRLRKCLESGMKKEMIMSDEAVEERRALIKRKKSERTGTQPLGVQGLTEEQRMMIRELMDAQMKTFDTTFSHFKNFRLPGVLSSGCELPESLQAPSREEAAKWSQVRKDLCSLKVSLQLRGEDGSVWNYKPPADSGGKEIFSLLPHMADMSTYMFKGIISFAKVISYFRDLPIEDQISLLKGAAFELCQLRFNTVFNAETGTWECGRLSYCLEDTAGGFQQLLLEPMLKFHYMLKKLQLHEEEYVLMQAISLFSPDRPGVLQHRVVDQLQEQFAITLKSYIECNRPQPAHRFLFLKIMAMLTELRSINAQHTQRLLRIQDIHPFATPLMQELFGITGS
human RAR-related Orphan Receptor gamma (RORg), RORC (gene 6097), sequence (P51449 whole entry, looked up, the tested form may be a part): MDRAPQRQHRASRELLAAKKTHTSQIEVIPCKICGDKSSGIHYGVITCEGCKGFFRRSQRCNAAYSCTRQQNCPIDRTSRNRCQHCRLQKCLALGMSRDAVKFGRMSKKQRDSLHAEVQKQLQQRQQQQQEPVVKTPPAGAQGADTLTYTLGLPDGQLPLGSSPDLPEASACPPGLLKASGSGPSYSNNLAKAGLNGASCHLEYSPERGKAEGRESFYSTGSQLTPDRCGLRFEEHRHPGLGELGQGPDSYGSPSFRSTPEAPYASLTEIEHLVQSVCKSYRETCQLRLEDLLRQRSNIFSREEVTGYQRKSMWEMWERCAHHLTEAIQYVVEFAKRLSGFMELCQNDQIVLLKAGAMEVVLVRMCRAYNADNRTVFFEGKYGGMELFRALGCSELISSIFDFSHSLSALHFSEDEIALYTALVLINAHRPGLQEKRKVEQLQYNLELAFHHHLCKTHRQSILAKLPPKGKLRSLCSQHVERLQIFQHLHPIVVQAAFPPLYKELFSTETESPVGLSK
human Retinoic Acid Receptor beta (RARb), RARB (gene 5915), sequence (P10826 whole entry, looked up, the tested form may be a part): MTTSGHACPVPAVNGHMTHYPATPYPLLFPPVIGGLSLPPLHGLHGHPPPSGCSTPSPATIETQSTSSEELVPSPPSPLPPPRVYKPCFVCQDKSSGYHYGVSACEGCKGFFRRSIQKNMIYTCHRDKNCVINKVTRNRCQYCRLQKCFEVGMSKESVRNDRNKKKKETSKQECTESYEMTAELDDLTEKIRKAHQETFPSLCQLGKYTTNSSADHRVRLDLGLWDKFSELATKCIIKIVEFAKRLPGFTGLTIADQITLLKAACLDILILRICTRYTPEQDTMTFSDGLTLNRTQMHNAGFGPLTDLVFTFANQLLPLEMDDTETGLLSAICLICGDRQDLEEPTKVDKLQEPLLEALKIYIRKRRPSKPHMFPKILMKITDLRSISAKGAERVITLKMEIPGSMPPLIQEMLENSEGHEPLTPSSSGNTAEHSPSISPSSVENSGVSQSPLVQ

Clc1cc(C(Cl)(Cl)Cl)cnc1Cl
inactive: [3] | [6] | [7] | [8] | [9] | [10]
active: [1] 55.5 µM | [2] 8.56 µM | [4] 15.6 µM | [5] 14.7 µM

NC(=O)CCl
active: [3] 78.2 µM
not listed: [18] | [19] | [20]
inactive: all other assays above

C[C@]12CC[C@@H](O)C[C@@H]1CC[C@@H]1[C@@H]2CC[C@]2(C)C(=O)CC[C@@H]12
not listed: [7] | [8] | [19] | [20]
inactive: all other assays above

Cc1cc(Cl)ccc1OC(C)C(=O)O (stereo not drawn)
active: [8] 71.4 µM
not listed: [9] | [18] | [19] | [20]
inactive: all other assays above

Nc1c(Oc2ccccc2)cc(O)c2c1C(=O)c1ccccc1C2=O
active: [3] 2.25 µM | [13] 10 µM | [8] 6.44 µM | [9] 3.13 µM
not listed: [18]
inactive: all other assays above

C=CCN=C=S
inactive: [1] | [2] | [3] | [4] | [5] | [6] | [7] | [8] | [9] | [10]

OC(Cc1ccccc1Cl)(Cn1[nH]cnc1=S)C1(Cl)CC1 (stereo not drawn)
active: [3] 12.1 µM | [5] 75.7 µM | [12] 20 µM | [13] 20 µM | [15] 30.7 µM | [8] 59.8 µM | [9] 17.7 µM
not listed: [6] | [10] | [17] | [19] | [20]
inactive: all other assays above
